Compound activity from PubChem.
A selection: hits, their analogues and other compounds. The true share with any hit is near 3.9%.
Anthrax LF prot = Bacillus anthracis LF protease inhibitors, primary screen, biochemical, multiplex microsphere, MLPCN library; Lethal factor (Bacillus anthracis), P15917; AID 588501, 2011; inhibition, % at 10 µM; actives 0.12% (n = 360,000); multiplex microsphere protease cleavage assay; in the data active = inhibition above about 30%; inconclusive = no clear call, values can overlap the other calls; also: plate controls were buffer without enzyme for full effect and enzyme alone for no effect
Target sequence (P15917 whole entry, looked up): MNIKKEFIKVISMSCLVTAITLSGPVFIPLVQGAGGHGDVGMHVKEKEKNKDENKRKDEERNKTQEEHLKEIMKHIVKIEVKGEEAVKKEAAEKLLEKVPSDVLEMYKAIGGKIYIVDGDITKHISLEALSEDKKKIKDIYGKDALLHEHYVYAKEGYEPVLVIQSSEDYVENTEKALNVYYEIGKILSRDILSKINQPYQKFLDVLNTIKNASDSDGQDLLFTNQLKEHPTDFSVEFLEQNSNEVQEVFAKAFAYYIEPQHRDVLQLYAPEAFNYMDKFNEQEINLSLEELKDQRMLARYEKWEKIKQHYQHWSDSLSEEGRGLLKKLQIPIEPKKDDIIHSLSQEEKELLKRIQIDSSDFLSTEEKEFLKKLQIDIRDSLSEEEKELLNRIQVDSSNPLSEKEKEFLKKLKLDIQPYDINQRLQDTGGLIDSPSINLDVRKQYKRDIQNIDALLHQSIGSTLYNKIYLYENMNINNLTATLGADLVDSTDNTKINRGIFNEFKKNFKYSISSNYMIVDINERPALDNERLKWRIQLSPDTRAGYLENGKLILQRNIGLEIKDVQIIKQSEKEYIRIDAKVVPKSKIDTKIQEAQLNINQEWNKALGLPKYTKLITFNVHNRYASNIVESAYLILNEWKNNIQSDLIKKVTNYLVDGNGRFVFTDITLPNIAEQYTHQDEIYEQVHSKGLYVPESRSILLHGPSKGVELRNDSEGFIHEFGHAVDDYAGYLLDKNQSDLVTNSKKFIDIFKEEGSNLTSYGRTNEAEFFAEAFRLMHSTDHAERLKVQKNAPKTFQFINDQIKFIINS
3CLpro inhibitor = SARS-CoV 3CLpro protease inhibitors, primary screen, biochemical, quenched FRET; Replicase polyprotein 1ab (Severe acute respiratory syndrome coronavirus), P0C6X7; recombinant SARS-CoV 3CLpro, quenched FRET peptide cleavage; inhibition, % at 6 µM; actives 0.14% (n = 290,000); AID 1706, 2009; in the data active = inhibition above about 12%
BoNT F protease = BoNT/F light chain protease inhibitors, primary screen, biochemical, flow cytometry, MLPCN library | Multiplex microsphere protease cleavage assay | Botulinum neurotoxin type F light chain protease (Clostridium botulinum) | inhibition, % at 10 µM | actives 0.22% (n = 360,000); in the data active = inhibition above about 35%, passing the limit was not always enough; inconclusive = no clear call, values can overlap the other calls; also: plate controls were buffer without enzyme for full effect and enzyme alone for no effect
CCHF vOTU inh = CCHFV vOTU protease inhibitors, primary screen, biochemical, Pep-AMC substrate, fluorescence. inhibition, % at 11.5 µM. Crimean-Congo hemorrhagic fever virus L polyprotein viral ovarian tumor (vOTU) protease …. AID 651958, 2012. actives 0.55% (n = 370,000); in the data active = inhibition above about 30%; also: 0% = vehicle wells with enzyme and 100% = no enzyme wells
Bead autofluor = compound fluorescence in toxin protease inhibitor counterscreen. compound autofluorescence counterscreen, microsphere flow cytometry; hits give high values. fluorescence intensity (test concentration not listed). actives 3.1% (n = 360,000); in the data active = fluorescence intensity above about 16000; inconclusive = no clear call, values can overlap the other calls
BoNT A protease = BoNT/A light chain protease inhibitors, primary screen, biochemical, flow cytometry, MLPCN library; Botulinum neurotoxin type A light chain protease (Clostridium botulinum A str. ATCC 3502); multiplex microsphere protease substrate cleavage; inhibition, % at 10 µM; actives 0.17% (n = 360,000); in the data active = inhibition above about 30%; inconclusive = no clear call, values can overlap the other calls; also: plate controls were buffer without enzyme for full effect and enzyme alone for no effect
BoNT-A LC CP2 = BoNT/A light chain protease inhibitors, confirmation, biochemical, flow cytometry, cherry pick 2. shares compounds with BoNT A protease. multiplex microsphere protease cleavage assay. inhibition, % at 10 µM. actives 10% (n = 150); in the data active = inhibition above about 24%
Anthrax LF CP2 = Bacillus anthracis LF protease inhibitors, confirmation, biochemical, multiplex microsphere | shares compounds with BoNT A protease | multiplex microsphere protease cleavage assay | inhibition, % at 10 µM | actives 7% (n = 150) | AID 602327, 2012
BoNTF LC inh 2 = BoNT/F light chain protease inhibitors, confirmation, biochemical, flow cytometry, cherry pick 2 | shares compounds with BoNT A protease | multiplex microsphere protease cleavage assay | inhibition, % at 10 µM | actives 7% (n = 150) | AID 602336, 2012
Active calls of the source: *; ? = inconclusive; . = no result shown. Rule as the data show it, unless noted: active = inhibition above about 25%; inactive = the rest.

SMILES | Anthrax LF prot | 3CLpro inhibitor | BoNT F protease | CCHF vOTU inh | Bead autofluor | BoNT A protease | BoNT-A LC CP2 | Anthrax LF CP2 | BoNTF LC inh 2
COc1ccc(C#Cc2ccc3c(c2)[C@H]2[C@H](CCN2S(=O)(=O)c2ccccc2F)[C@H](CO)N3C)cc1 | . | . | . | 7.7 | . | . | . | . | .
Cc1cc(Br)ccc1SCC(=O)OCC(=O)Nc1ccc2[nH]c(=O)[nH]c2c1 | 36.3* | . | 61.8* | -11.4 | 3972 | 11.2 | 1.8 | 0.4 | 11.5
CCCCC(=O)Nc1ccc(C(=O)NCC2COc3ccccc3O2)cc1 (centres undefined) | . | . | . | -3.1 | . | . | . | . | .
COC(=O)c1c(-c2ccc(OC)cc2)c2c(c3c4cc(OC)ccc4n(C(=O)c4ccccc4)c13)C(=O)N(C)C2 | . | . | . | 5.5 | . | . | . | . | .
O=C(CSc1nnc(-c2ccco2)n1-c1ccc(Cl)cc1)Nc1ccc(S(=O)(=O)Nc2nccs2)cc1 | . | . | . | 18.8 | . | . | . | . | .
Cc1ccccc1C(=O)N1CCN(C(=O)C(=O)c2cccc(C(F)(F)F)c2)CC1 | . | . | . | -4.9 | . | . | . | . | .
CC(C)Cc1ccc(C(C)C(=O)OCC(=O)c2c[nH]c3ccccc23)cc1 (centres undefined) | -0.9 | 5.0 | 2.6 | 5.4 | 11396 | -0.1 | 1.9 | -1.4 | 5.8
Cc1ccc2ncnc(Nc3ccccc3)c2c1 | -1.6 | 4.9 | -7.0 | 5.0 | 4642 | 1.8 | . | . | .
Cc1cccc(C(=O)Nc2sc(C)c(-c3ccccc3)c2C#N)c1 | -2.5 | 5.3 | -4.6 | -0.3 | 2262 | 0.5 | . | . | .
Cc1cc2cc(CNC(=O)c3ccc(Br)o3)ccc2[nH]1 | -78.5 | . | -110.3 | 4.8 | 2858 | 66.7* | 22.8 | 18.3 | -18.1
O=C(OCC(=O)N1CCCc2ccccc21)c1ccc(Br)o1 | 0.9 | -2.6 | 3.2 | 5.6 | 2487 | 0.2 | . | . | .
O=C(c1ccco1)N1CCC(Oc2cccnc2)CC1 | . | . | . | 1.6 | . | . | . | . | .
N#C/C(=C\Nc1ccc2c(c1)OCCO2)c1nc(-c2ccccc2)cs1 | 1.2 | 2.9 | 1.2 | 0.8 | 2225 | 0.7 | . | . | .
Cc1cc2ccccc2n1CCNC(=O)c1ccc(S(=O)(=O)N2CCCCC2)cc1 | -125.5 | -0.6 | -123.6 | 4.8 | 1440 | 59.1* | 53.4* | 14.2 | -50.4
Cc1cc(C(=O)Nc2cc(C(F)(F)F)ccc2N2CCOCC2)no1 | 0.3 | -2.5 | 7.3 | 14.7 | 5797 | 0.1 | . | . | .
Cc1cc2cc(CNC(=O)c3cccc([N+](=O)[O-])c3)ccc2[nH]1 | -48.8 | -3.1 | -64.1 | -1.7 | 2875 | 78.8* | 26.8* | -1.0 | 14.4
Cc1ccc(S(=O)(=O)NCc2ccc3[nH]c(C)cc3c2)cc1 | 0.4 | -2.6 | -42.1 | 12.1 | 4738 | 20.2 | 1.4 | -1.0 | 3.4
O=C(CN1CCC(C(=O)c2ccc(F)cc2)CC1)Nc1ccc(F)cc1 | -0.8 | 0.7 | 5.8 | 0.7 | 8496 | -0.5 | . | . | .
Cc1cc2cc(CNC(=O)c3ccc(Br)o3)ccc2n1C | -24.1 | . | -60.7 | -4.5 | 2858 | 62.1* | 14.9 | 10.5 | -11.4
COc1ccccc1N1CCN(c2ccc3c(c2)S(=O)(=O)c2cccc(C(=O)NCc4ccc(F)cc4)c2C3=O)CC1 | -4.4 | . | -5.3 | -1.0 | 3973 | 0.6 | 0.8 | -1.8 | -4.7
Cn1ccc2c(-c3ccc(F)cc3F)cc3c(c21)C1CCC3C1 (centres undefined) | 7.2 | . | -12.3 | -1.6 | 4959 | 15.6 | 1.6 | -2.4 | -9.5
O=C(c1cc2ccccc2oc1=O)N1CCOCC1 | -6.2 | -0.8 | 0.1 | -9.7 | 3762 | -0.2 | . | . | .
COc1ccc(F)cc1CN1CCN(CC(=O)Nc2ccccc2C(=O)NC2CC2)CC1 | 4.9 | . | -0.6 | 0.2 | 3841 | 0.7 | . | . | .
COC(=O)c1ccc(CNCC(=O)Nc2ccc(C(=O)OC)cc2)cc1 | -2.6 | 4.4 | -4.1 | -17.9 | 1951 | 0.6 | . | . | .
Cc1ccccc1CN1CCCCC(NC(=O)Nc2cccc(F)c2)C1=O (centres undefined) | . | . | . | 3.8 | . | . | . | . | .
SMILES | Anthrax LF prot | 3CLpro inhibitor | BoNT F protease | CCHF vOTU inh | Bead autofluor | BoNT A protease | BoNT-A LC CP2 | Anthrax LF CP2 | BoNTF LC inh 2
CCOC(=O)CC[C@@]1(C(=O)OCC)C[C@@H](CC(=O)N2CCOCC2)C(=O)N2CCCC=C21 | . | . | . | -8.4 | . | . | . | . | .
O=C(OCC(=O)c1c[nH]c2ccccc12)c1cc(Br)ccc1O | -1.1 | -0.5 | -2.4 | 19.2 | 3144 | 0.6 | 2.1 | -0.8 | 8.2
Fc1ccc(Cn2ccc3ccc(-c4ccc5ccn(Cc6ccc(F)cc6)c5c4)cc32)cc1 | . | . | . | 3.2 | . | . | . | . | .
Cc1cc(C)c(S(=O)(=O)NCCn2c(C)cc3ccccc32)c(C)c1 | -61.7 | -1.9 | -83.9 | 6.4 | 2507 | 42.5* | 5.7 | -0.1 | -14.1
Cc1cc2ccccc2n1CCNC(=O)C(C)Oc1ccccc1 (centres undefined) | -76.6 | 2.1 | -122.5 | -2.8 | 975 | 78.8* | 16.9 | 15.6 | 0.1
Cc1ccc(-n2c(SCc3cccc(F)c3)nnc2-c2cccc(C)c2)cc1 | . | . | . | 22.5 | . | . | . | . | .
Cc1cc2cc(CNC(=O)c3ccc(S(=O)(=O)N4CCCCC4)cc3)ccc2[nH]1 | -64.2 | 1.2 | -86.6 | 4.4 | 3901 | 44.3* | 10.2 | 8.4 | 11.3
Cc1cccc(NC(=O)NCc2ccc3c(c2)cc(C)n3C)c1 | -131.0 | 4.5 | -149.3 | 6.8 | 1708 | 58.5* | 21.0 | 3.4 | -37.2
O=C(O)CN1CCN(CC(=O)O)CCN(CC(=O)O)CCN(CC(=O)O)CC1 | 8.9 | . | 63.1* | -3.1 | 5999 | 9.1 | 6.2 | 3.7 | 48.1*
O=C(NCc1ccc(OC(F)(F)F)cc1)c1cccc2c1C(=O)c1ccc(N3CCC(Cc4ccccc4)CC3)cc1S2(=O)=O | 21.1 | . | 11.0 | 13.3 | 4518 | 12.8 | 7.4 | 5.6 | 14.9
CCOc1ccc(-n2c(SCC(=O)Nc3ccc(S(=O)(=O)Nc4cc(C)nc(C)n4)cc3)nnc2-c2ccc(OC)cc2)cc1 | . | . | . | 6.9 | . | . | . | . | .
